Assay outcomes (PubChem BioAssay)
GLP1R ag: GLP-1 receptor (human) agonism | HEK293 GLP-1R CRE-luciferase, luminescence, 4-6 h; cells express a hypersensitive GLP-1R form | Potency, µM (top dose mostly 45.6 µM), inactives show at the highest dose activation, usual class: activators | 380,000 compounds, 0.007% hits | AID 624172; note: % of control where 0% means no effect
Target sequence (P43220 whole entry, looked up): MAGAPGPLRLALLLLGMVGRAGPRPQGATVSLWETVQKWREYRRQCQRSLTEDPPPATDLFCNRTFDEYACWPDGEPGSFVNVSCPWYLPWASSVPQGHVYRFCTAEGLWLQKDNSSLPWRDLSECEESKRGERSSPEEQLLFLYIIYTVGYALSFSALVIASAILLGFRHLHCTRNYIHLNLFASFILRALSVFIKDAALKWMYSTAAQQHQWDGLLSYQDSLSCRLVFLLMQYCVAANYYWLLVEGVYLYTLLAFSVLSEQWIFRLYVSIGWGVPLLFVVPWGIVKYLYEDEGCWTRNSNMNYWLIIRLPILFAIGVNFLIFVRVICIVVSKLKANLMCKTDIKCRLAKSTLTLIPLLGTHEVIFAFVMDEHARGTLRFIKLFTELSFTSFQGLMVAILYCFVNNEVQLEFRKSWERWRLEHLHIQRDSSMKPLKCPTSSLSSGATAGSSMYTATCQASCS
TrxR1 substrate: substrates of rat thioredoxin reductase 1; O89049; purified TrxR1 substrate turnover, NADPH consumption readout; Potency, µM (highest dose often 114 µM), without a hit: at the highest dose activity change, negative = substrate turnover; 390,000 compounds, 0.01% hits; note: % is set by controls: 0 for no effect and ±100 for the full control effect; nearly all actives have a fitted effect of over 50% in size
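Rat TrxR1, dispensed at 90 nM, was prereduced with 400 uM NADPH (final) for 5 min at ~22 deg C, then incubated with compound 15 min before 400 uM selenite. A first-read NADPH fluorescence drop versus no-compound background flagged substrates.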
rTrxR1 inhibitor: rat TrxR1 inhibition | recombinant rTrxR1, NADPH fluorescence consumption, selenite substrate | O89049 | Potency, µM (highest dose often 114 µM), without a hit: at the highest dose activity change, negative = inhibition, most hits filed as inhibitors | 390,000 compounds, 1% hits; note: % is set by controls: 0 for no effect and ±100 for the full control effect; nearly all actives have a fitted effect of over 65% in size
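Rat TrxR1 (90 nM in the dispensed reagent) was pre-reduced with 400 uM NADPH for 5 min at room temperature, then incubated with compound for 15 min. After 400 uM selenite was added, NADPH fluorescence (Ex 340/Em 450 nm) was followed for 8 min.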
IDH1 R132H inh: blocks human mutant IDH1 R132H enzyme | IDH1-R132H enzyme, NADPH consumption, diaphorase/resazurin fluorescence | Potency, µM (series often up to 76.6 µM), without a hit: at the highest dose activity change, negative = inhibition, actives largely listed as inhibitors | 390,000 compounds, 0.093% hits | AID 602179; note: % is set by controls: 0 for no effect and ±100 for the full control effect; nearly all actives have a fitted effect of over 65% in size
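IDH1-R132H (0.5 ug/mL) preincubated 30 min with compound, then NADPH (0.016 mM) and alpha-KG (2 mM) added; 80 min at RT, pH 7.5. Remaining NADPH coupled via diaphorase/resazurin to fluorescence (540/590 nm); concentration-response curves normalized to no-enzyme control.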
GLP1R cytotox: cytotoxic in the GLP-1 receptor inverse agonist counter-screen; HEK293 cAMP-luciferase reporter cells, luminescence, 24 h; Potency, µM (top dose mostly 38.3 µM), for the others: at the highest dose activity change, negative = inhibition, actives largely listed as inhibitors; 410,000 compounds, 0.13% hits;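 note: loss of luciferase light is scored as toxicity; % is set by controls: 0 for no effect and ±100 for the full control effect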
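A 23 nL compound transfer followed 12 hours of cell culture at 37 deg C; exposure then lasted 24 hr. Luciferase assay detection reagent was dispensed and plates read for luminescence after a 12 min room-temperature wait.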
GLP1R inv ag: inverse agonists of human GLP-1 receptor. 410,000 compounds, 1.6% hits. P43220. HEK293 GLP-1R CRE-luciferase, luminescence, 24 h; GLP-1R form is constitutively active. Potency, µM (titrated, usually from 38.3 µM), for the others: top-dose activity change, negative = inhibition, most hits filed as inhibitors. AID 624417; note: % is set by controls: 0 for no effect and ±100 for the full control effect; nearly all actives have a fitted effect of over 55% in size
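Readout was luciferase luminescence, measured 12 min after detection reagent at room temperature. Beforehand, GLP-1R reporter HEK293 cells had sat 12 h, then received compounds for 24 hr at 37 deg C.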
* marks the source's active call; other numbers are inactive results; u = inconclusive; x = no result shown; [ ] = another dose, or the depositor's remark. Most compounds without a hit are left out; they make up all but 2.7% or so of the library. Calls come from the whole dose curve; as a rule, active = well fitted curve in the direction sought with a large enough effect; inconclusive = small, poorly fitted or top-dose-only effect, or another doubt; inactive = no such curve, though single readings can be large; an effect the other way counts as inactive or inconclusive. Potency is the fitted concentration of half-maximal effect.

SMILES | GLP1R ag | TrxR1 substrate | rTrxR1 inhibitor | IDH1 R132H inh | GLP1R cytotox | GLP1R inv ag
C=CC[C@H](CC(=O)N(CCO)Cc1ccccc1)C(=O)NC[C@@H](OC(=O)[C@@H](CC=C)Cc1ccc(F)cc1)c1ccccc1 | -5% | -11% | 16% | 3% | -25% | 3.2µM*
O=C(NC1CCCC1)C(c1ccccc1)N(Cc1ccc2c(c1)OCO2)C(=O)Cc1cccs1 (stereo unspecified) | -4% | -4% | -9% | 1% | -9% | 10µM*
Cn1c2ccccc2c(=O)c2ccc(C#CC3(O)CCCCC3)cc21 | -10% | 142% | -6%[57.1 µM] | 2% | 125% | 7.9µM*
COc1ccccc1N1CCN(C(=O)c2ccc3c(=O)n4c(nc3c2)CCCCC4)CC1 | 9% | 0% | 5% | 2% | -4% | -2%
O=C(C[n+]1cccc(Br)c1)c1cc(Cl)ccc1Cl | x | 2% | 11µM* | x | x | x
O=C1/C(=C/c2cccnc2)SC(=S)N1N1CCOCC1 | -4% | -10% | u | 2% | -2% | 8%
O=C(Nc1cccc(F)c1)/C(=C/c1ccco1)NC(=O)c1ccco1 | -2% | -17% | 45µM* | 0% | -26% | -2%
CC(=O)c1c(C)c(C)c2n1CCn1c(C)ccc1-2 | 18% | 1% | 25µM* | 0% | 5% | 21%
O=C1CCCN1CCC1CCN(C2CC(=O)N(c3ccc(Cl)cc3)C2=O)CC1 (stereo unspecified) | -3% | 2% | 40µM* | 8% | 12% | -2%
Cc1c(C(=O)N(Cc2ccccc2)Cc2cccs2)cnn1-c1ccc(Cl)cc1 | 15% | -4%[57.1 µM] | 4% | -6% | u | 5.6µM*
Cc1ccc(C)c(CN2C(=O)c3ccccc3S(=O)(=O)c3ccc(C(=O)NCc4ccccc4)cc32)c1 | x | -3% | -6% | x | -9% | 1%
Cc1ccc(-c2nc3ccccn3c2Nc2ccccc2C)o1 | x | 149% | u | x | x | x
COc1ccc(C(=O)CCN2CCC(C)CC2)cc1 | 0% | 0% | 0.71µM* | -2% | 8% | 1%
Cc1ccc(-n2ncc3c(NCCCOC(C)C)ncnc32)c(C)c1 | 1% | 15%[57.1 µM] | 15%[57.1 µM] | -1% | 13% | 2.5µM*
O=[N+]([O-])c1cccc(-c2nc(-c3cccs3)c(-c3cccs3)[nH]2)c1 | 1% | 6%[57.1 µM] | -7% | 0% | 0% | 2.5µM*
Cc1cc2oc(=O)cc(CN3CCCCC3)c2cc1C(C)C | 0% | 0% | -17% | 9% | 18% | u
Cc1ccc(N(CC(=O)N2CCN(c3cccc(C)c3C)CC2)S(=O)(=O)c2c(C)nn(C)c2C)cc1 | -5% | -7% | 8% | -4% | 4% | u
CCOC(=O)CSC(=S)NC(=O)c1ccc(OC)cc1 | -1% | -2% | 22µM* | -2% | -12% | -2%
COC(=O)C1=C[C@@H](C(=O)OC)C2C3=C(C(=O)[C@@]2(C)NC(=O)c2ccccc2)[C@H](C)[C@@H]2C(=O)N(C)C(=O)[C@@H]2[C@@H]3C1 (stereo partly specified) | x | -5%[57.1 µM] | 6% | x | x | x
Cc1cc2ncn(-c3ncnc4sc(C)c(C)c34)c2cc1C | 5% | -5% | -2% | 1% | -2% | 7.1µM*
COc1ccccc1N1CCN(S(=O)(=O)c2ccc3c(c2)CCCN3C(C)=O)CC1 | x | 3%[57.1 µM] | 17%[57.1 µM] | -1% | 21% | 9%
CN[C@H]1C[C@H]2c3[nH]c4ccc(-c5cccc(C)c5)cc4c3CCN2C[C@H]1[C@H](C)O | -6% | x | x | 1% | u | 11µM*
CCOC(=O)[C@H](CCc1ccccc1)N[C@@H](C)C(=O)N(CC(=O)O)C1Cc2ccccc2C1 | -6% | x | x | x | x | x
CCN(CC)CCC(=O)c1ccc(F)cc1 | 9% | 5%[11.4 µM] | u | -2% | 2% | 5%
O=C(CCn1cnc2onc(-c3ccc(F)cc3)c2c1=O)Nc1ccc(F)c(Cl)c1 | x | -4% | 30% | x | -10% | 13µM*
SMILES | GLP1R ag | TrxR1 substrate | rTrxR1 inhibitor | IDH1 R132H inh | GLP1R cytotox | GLP1R inv ag
COc1ccc(NC(=O)CN2CCCC2)cc1 | 9% | -8%[57.1 µM] | -10%[57.1 µM] | 3% | 1% | -9%
COCCc1ccc(OC[C@H](O)CNC(C)C)cc1 | -9% | x | x | x | x | x
COc1cc(OC)c(N(C)C(=O)Cn2ncc3c(=O)oc4ccccc4c32)cc1Cl | 0% | -7% | 3% | -8% | -5% | -3%
CCN(CC)C(=S)NC(=O)c1ccc(F)cc1 | 7% | -2%[57.1 µM] | -12%[57.1 µM] | -16% | 3.5µM* | u
CCOc1cc(C2Nc3ccccc3C(=O)N2Cc2ccco2)ccc1OCc1ccccc1Cl (stereo unspecified) | x | 26% | -22% | x | x | x
Cc1cc(C)c(CSc2nnc(C)n3c2cc2occc23)c(C)c1 | x | -2% | 21% | -2% | 0% | u
CCC(C)NC(=O)CSc1nc2cc3c(cc2c(=O)n1CCCCCC(=O)NCc1ccc(OC)cc1)OCO3 (stereo unspecified) | x | 4%[57.1 µM] | 20%[57.1 µM] | 16% | 5% | 12%
O=C(CCC(=O)CCN1CCCCC1)CCN1CCCCC1 | -3% | 8%[57.1 µM] | 1.8µM* | 0% | 16% | 32%
Cc1ccccc1S(=O)(=O)Cc1ccc(C(=O)N2CCN(c3cccc(C)c3C)CC2)o1 | -18% | 4%[57.1 µM] | 1%[57.1 µM] | 7% | u | 4.5µM*
Cc1ccc(NC(=S)/C(C#N)=C2/Nc3ccccc3S2)cc1 | -2% | x | x | -6% | u | 4µM*
NC1CCc2ccccc21 (stereo unspecified) | x | 6% | -4% | x | x | x
Cc1cc(C)cc(OC(=O)CS(=O)c2ccc(C(F)(F)F)cc2[N+](=O)[O-])c1 (stereo unspecified) | -2% | -18% | u | -6% | u | u
O/N=C/c1ccc(OCc2ccccc2)c(Br)c1 | 22% | -5% | -8% | 0% | 2% | 6%
Cc1c(OC(=O)c2ccc([N+](=O)[O-])cc2)c2c(c[n+]1C)COC(C)(C)OC2 | 1% | 0% | 45µM* | 2% | 6% | 6%
Cc1nn(C(=O)c2ccc(Cl)cc2)c(C)c1Sc1ccc(Cl)cc1 | x | 8% | 25% | -28% | 21% | -2%
CN(C)c1ccc(C(=O)c2ccc(O)cc2O)cc1 | 1% | -9% | 7%[57.1 µM] | 6% | 12% | -8%
